A word on the inhibition: it is the change of the read-out against control, counted positive when it falls.

The source of these data is PubChem BioAssay AID652257 (The Scripps Research Institute Molecular Screening Center, 2013).

The structures appear in SMILES notation. Among all 370,000 compounds or so, about 4,800 (1.3%) were called active. The sample holds actives, similar compounds and a random draw of the others, so the mix is not that of the screen. A number with no mark means an inactive call.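 Rule for the calls: active = inhibition above about 21% made by adding two undisclosed values (limit read from the data); inactive = the rest.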

Chain of Protein arginine N-methyltransferase 1 (Homo sapiens) (Q99873 whole entry, looked up): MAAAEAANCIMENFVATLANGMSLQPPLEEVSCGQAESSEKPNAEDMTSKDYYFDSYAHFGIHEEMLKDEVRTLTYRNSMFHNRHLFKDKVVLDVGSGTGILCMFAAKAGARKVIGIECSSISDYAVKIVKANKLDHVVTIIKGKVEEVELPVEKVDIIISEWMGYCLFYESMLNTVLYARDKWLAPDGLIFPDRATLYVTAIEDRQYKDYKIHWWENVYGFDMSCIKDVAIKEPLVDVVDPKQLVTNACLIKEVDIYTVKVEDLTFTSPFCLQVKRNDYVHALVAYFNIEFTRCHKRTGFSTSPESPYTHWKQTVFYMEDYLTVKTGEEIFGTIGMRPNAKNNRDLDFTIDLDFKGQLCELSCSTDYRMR

This assay concerns the target Protein arginine N-methyltransferase 1 (Homo sapiens) (UniProt Q99873). In words: PRMT1 methyltransferase inhibitors, primary screen, biochemical, fluorescence polarization (AID 652257). The following applies: recombinant PRMT1, activity-based probe fluorescence polarization; at 2.79 µM; hits give high values. For orientation: In fluorescence polarisation assays a small probe gives low polarisation when free and higher when bound to something large.
Take `c1cncc(CNc2ccnc(-c3ccc4c(c3)OCO4)n2)c1`: the inhibition is -4.36%.
For the molecule `CCC(c1nnnn1Cc1ccco1)N(Cc1cc2cc(OC)ccc2[nH]c1=O)C1CCCCC1` (stereo unspecified), the inhibition was 35.9% (active).
As to `Cc1ccc(-c2nn(-c3ccccc3)cc2CN(Cc2ccccc2)C(=O)CCC(=O)O)o1`, the inhibition is 30.5% (active).
Turning to `Cc1ccc(N/N=C2\COC(C)(C)CC2=O)cc1`, the inhibition is -2.4%.
Consider `CC1CCN(C(=S)c2ccc(-c3ccc(Cl)cc3Cl)o2)CC1`, for which the inhibition was 31.8% (active).
For the molecule `Cc1ccccc1NC(=O)CSC(=O)c1ccccc1`, the inhibition was 24.5% (active).
As for `O=C(CSc1nc2ccccc2nc1N1CCCCC1)N1CCN(S(=O)(=O)c2cccc([N+](=O)[O-])c2)CC1`, the figure is 0.86%; as for `Cc1ccc2nc(CN(C)C(=O)[C@@H](Cc3ccccc3)NC(=O)[C@H]3O[C@@H](n4ccc(=O)[nH]c4=O)[C@H](O)[C@@H]3O)[nH]c2c1`, 1.16%.
As to `O=C(NCCc1ccc(Cl)cc1Cl)c1cc([N+](=O)[O-])c[nH]c1=O`, the inhibition was -1.63%.
As for `COc1ccc(C2CC=C(C(=O)O)C(c3ccccc3F)N2S(=O)(=O)c2ccc(C)cc2)cc1OC` (stereo unspecified), the figure is -1.02%.
Then `O=C(CCSc1ccccc1)NCCSc1ccccn1`, with -0.03%.
Regarding `Brc1ccccc1C1Nc2cccc3cccc(c23)N1`, the inhibition was 39.4% (active).
As for `CC(C)N(Cc1nnc(-c2ccccc2Br)o1)C(=O)c1cc(Cl)nc2ccccc12`, the figure is -5.25%; as for `COc1cc(/C=C/C(=O)n2cnc3ccccc32)cc(OC)c1OC`, 5.15%.
In the case of `NC(=O)C[C@@H]1NC(=O)CNC(=O)c2cc([N+](=O)[O-])cc(I)c2NCCC(C(N)=O)NC1=O` (stereo partly specified), the inhibition is -3.5%.
As for `CCOC(=O)[C@]12CCCC3=C1N(CCC3)C(=O)[C@@H](CC(=O)N1CCSCC1)C2`, the figure is -9.78%.
As for `CC1=C(C)CC2C(=O)N(c3cccc4ccccc34)C(=O)C2C1` (stereo unspecified), the figure is 42% (active); as for `Cc1[nH]c2ccccc2c1C(=O)C(C)Sc1nnc(C2CC2)o1` (stereo unspecified), 2.13%; as for `CN1C(=O)C(Br)(Br)CC1c1cccnc1` (stereo unspecified), 1.18%.
As for `Cc1ccc(SC(C)C(=O)NCc2ccc(F)cc2)cc1` (stereo unspecified), the figure is -5.15%; as for `CCOC(=O)C1CCN(C(=O)C(C)(C)NC(=O)Nc2ccccc2Cl)CC1`, -1.31%.
With `CC(c1ccc(N)cc1)c1cn(C)c2ccccc12` (stereo unspecified), the inhibition was -3.45%.
With `Cc1cc(C)n(-c2nc(O)cc(=O)[nH]2)n1`, the inhibition was -0.2%.
As for `O=C(/C=C/c1cn(-c2ccccc2)nc1-c1ccc2c(c1)OCCO2)NCCCN1CCOCC1`, the figure is 3.18%; as for `COc1ccc(NC(=O)CSc2nnc(Cc3ccccc3)c(=O)n2N)cc1`, 31.4% (active); as for `CCCCNC(=O)C[C@@H]1C(=O)N(CCc2ccc(Cl)cc2)C2=CCCC[C@]21C(=O)OCC`, -4.44%.
For the molecule `COc1ccc(Cn2ccc3ccc(-c4ccc5ccn(Cc6ccccc6C)c5c4)cc32)cc1`, the inhibition is 5.02%.
As for `O=C(NC1CCC1)c1ccc(C#Cc2cccc(F)c2)c[n+]1[O-]`, the figure is -4.9%; as for `CC(C)C(C#CC1CC1)N(Cc1ccc2c(c1)OCO2)C(N)=NC(=O)/C=C/c1cccc(C(F)(F)F)c1` (stereo unspecified), 1.58%; as for `O=C(O)C#Cc1cccc2ccccc12`, -1.9%.
For `CCN(CC)C(=O)C(C)N1c2cccc3cccc(c23)S1(=O)=O` (stereo unspecified), the inhibition is -0.89%.
With `CCCNC(=O)Nc1ccc2c(c1)C(=O)N(C)[C@H]1CC[C@H](CC(=O)NCC3CCCCC3)O[C@@H]1CO2`, the inhibition was 1.64%.
Then `COc1ccc(C(=O)NC(=O)CSc2nnc(-c3ccco3)n2-c2ccccc2)cc1`, with 4.1%.
Then `O=C(c1cccc(C(F)(F)F)c1)N1CC[C@H]2[C@H](CCCN2Cc2cc(F)cc(F)c2)C1`, with -3.31%; and `O=C(Nc1ccc(S(=O)(=O)N2CCOCC2)cc1)c1ccc2ncsc2c1`, with 22.4% (active); and `CCOC(=O)c1c(N=CN(C)C)c(C#N)c2n1CCCC2`, with -2.76%.
As for `CCn1c2ccccc2c2cc(NC(=O)CSc3nnc(-c4ccccc4)n3-c3ccc(C)cc3)ccc21`, the figure is -1.61%; as for `COc1ccc(Cn2cc(CN3[C@@H](CC(C)C)COc4cc(Br)ccc4S3(=O)=O)nn2)cc1`, -4.17%; as for `O=C(Nc1nc(-c2ccco2)c(-c2ccco2)s1)c1ccco1`, 51.8% (active).
For `CC(CCN1CCC(C(O)(c2ccccc2)c2ccccc2)CC1)Oc1ccc([N+](=O)[O-])cc1Cl` (stereo unspecified), the inhibition was -5.87%.
In the case of `CN(CCc1ccccc1)C(=O)Cn1nc(-c2ccccc2)ccc1=O`, the inhibition is -1.41%.
As for `COc1ccc2c(c1)N(C)/C(=C1/SC(=S)N(NC(C)=O)C1=O)S2`, the figure is -3.82%; as for `COc1ccc(C)cc1NC(=S)N1CCOCC1`, -1.44%; as for `CCc1ccc(NC(=O)C(C)OC(=O)/C=C/c2cccc([N+](=O)[O-])c2)cc1` (stereo unspecified), -0.43%.
Then `Cc1ccccc1N1CC(C(=O)Nc2nnc(SCCC3OCCO3)s2)CC1=O` (stereo unspecified), with 5.12%.
With `CC(C)(C)OC(=O)NCCc1ccccc1/C=C/S(=O)(=O)NCc1ccc(F)cc1`, the inhibition is 0.24%.
Then `Cc1ccc(SC(CC(=O)c2ccc(C(C)(C)C)cc2)C(=O)O)cc1` (stereo unspecified), with 75.6% (active).
Turning to `Oc1ccc2ccc3cccc[n+]3c2c1`, the inhibition was 187% (active).
For the molecule `Cc1sc(NC(=S)NC(=O)c2cccs2)nc1-c1ccc(CC(C)C)cc1`, the inhibition was -4.11%.
As for `O=C(COC(=O)c1ccc2c(c1)OCCO2)NCc1ccccc1Cl`, the figure is -2.85%; as for `COc1ccc([N+](=O)[O-])cc1NC(=O)COC(=O)/C=C/c1ccco1`, 5.77%; as for `COC(=O)c1cc(NS(=O)(=O)c2ccc3c(c2)c(=O)n(C)c(=O)n3C)cc(C(=O)OC)c1`, 3.19%.
As for `COC(=O)c1ccccc1-n1cc(COC(=O)NCCc2ccccc2)nn1`, the figure is -0.03%.
Then `COc1ccnc(NC(=S)N2CCN(c3ncc(C(F)(F)F)cc3Cl)CC2)c1`, with 35.6% (active); and `COC(=O)Nc1nc2ccc(C(=O)C3CC3)cc2[nH]1`, with -5.37%.
On to `CCN(CC)S(=O)(=O)c1cccc(-c2n[nH]c(=S)n2/N=C/c2ccc(C(=O)OC)cc2)c1`, for which the inhibition is 31.9% (active).
Then `CCCn1c(N)c(C(=O)CSc2nnc(-c3cccnc3)n2-c2ccc(C)cc2C)c(=O)[nH]c1=O`, with -1.38%; and `COCCCNc1nc2c(-c3cccc(C)c3)nnn2c2ccc(Cl)cc12`, with 1.2%.
Then `CC1CCC(NS(=O)(=O)c2ccc3c(c2)CC(=O)N3)CC1` (stereo unspecified), with 2.71%.
With `CN(c1ccccc1)S(=O)(=O)c1ccc(C(=O)NCc2cccnc2)cc1`, the inhibition is -4.64%.
`COc1ccc(C2CC(c3cccs3)=Nc3ccccc3S2)cc1OC` (stereo unspecified): the inhibition was 63.7% (active).
Then `CSc1cccc(NC(=O)CN2C(=O)COc3ccc(S(=O)(=O)N4CCOCC4)cc32)c1`, with -1.34%.
Then `CC1CN(Cc2ccco2)C(=S)N(c2ccccc2)C1=O` (stereo unspecified), with 6.21%.
As for `NS(=O)(=O)c1cccc(NC(=O)COC(=O)/C=C/c2ccco2)c1`, the figure is 8.16%.
Regarding `CN(C)c1ccc(Nc2c3c4c(cccc4n(C)c2=O)C(=O)c2ccccc2-3)cc1`, the inhibition was 56.4% (active).
Then `COP(=O)(O)CNC(=O)OCc1ccccc1`, with -3.79%; and `N#Cc1ccc(C(C(=O)NCc2ccccc2)n2c(=O)c(-c3ccco3)nc3ccccc32)cc1` (stereo unspecified), with 20.9%; and `COc1cc(NC(=O)C2CCCN(S(=O)(=O)c3ccc(C(C)(C)C)cc3)C2)cc(OC)c1` (stereo unspecified), with -5.91%.
As for `Nc1c(C(=O)c2cccs2)sc2nsc(SCCN3CCCCC3)c12`, the figure is 25.1% (active); as for `COc1nc(NCc2ccc(Cl)cc2)nc(OC)n1`, -0.93%.
As for `CCN(CC(=O)Nc1ccc(OC)cc1)C(=O)c1ccc(Cl)c(S(=O)(=O)N2CCCC2)c1`, the figure is -2.9%; as for `CCCC[C@H](C(=O)N(CC)c1ccccc1)[C@@H](O)c1ccc2ccccc2c1`, 1.04%; as for `COc1ccc(Cl)cc1NS(=O)(=O)c1cccc(C(=O)NC2CCC(O)CC2)c1` (stereo unspecified), -6.68%.
For the molecule `CCCCC(=O)N[C@@H]1CC[C@@]23CCCN2C(=O)CCC[C@H]3[C@H]1C`, the inhibition was -1.5%.
Then `Nc1ccc2[nH]c(=S)sc2c1`, with 28.3% (active); and `COc1ccc2c(c1)CN1CN(CCc3ccccc3)S(=O)(=O)CC21` (stereo unspecified), with -7.45%; and `Cn1c(=O)c([N+](=O)[O-])c(Oc2ccccc2)c2ccccc21`, with 5.71%.
As for `CSc1cc(C)[nH]c(=O)n1`, the figure is 2.31%.
Then `CNC(=S)NNC(=O)c1oc2nc(-c3ccccc3)cc(-c3ccco3)c2c1N`, with 21.9% (active); and `NC(=O)C1(N2CCCC2)CCN(Cc2ccccc2)CC1`, with 2.71%; and `C=CCN(Cc1ccc2c(c1)OCO2)C(C#CC1CC1)C(C)(C)C` (stereo unspecified), with 1.88%.
On to `CCOc1ccc(-n2c(SCC(=O)Nc3cc(C)c(NC(=O)c4ccccc4)cc3OC)nnc2-c2cccs2)cc1`, for which the inhibition was 2.3%.
Then `CC(C)c1ccc(NC2CCCN(C(=O)c3ccncc3)C2)cc1` (stereo unspecified), with 5.83%; and `O=C(Oc1ccccc1C(=S)N1CCCCC1)c1cc([N+](=O)[O-])cc([N+](=O)[O-])c1`, with 41.9% (active).
With `CC(NC(=O)CSc1nc2c(cc1C#N)CN(C)CC2)c1ccccc1` (stereo unspecified), the inhibition is 37.7% (active).
With `Cc1ccc(/C=C(\C#N)C(=O)Nc2cccc3ncccc23)o1`, the inhibition was 24.4% (active).
As for `O=C(CSc1nc2c(c(=O)[nH]1)CCCC2)N1CCCCC1`, the figure is -3.61%; as for `CCOC(=O)c1ccc(NC(=S)N2CCN(c3ccccn3)CC2)cc1`, -2.24%; as for `Cc1cccc(C)c1NC(=O)C(c1ccc(C(F)(F)F)cc1)n1c(=O)c(-c2ccco2)nc2ccccc21` (stereo unspecified), 23.1% (active).
Then `C1CC1Cc1noc(CN2CCN(CC3CC3)CC2)n1`, with -0.03%; and `COc1ccc(C(=O)Nc2c(Cl)cc(Cl)cc2C(=O)N2CCC(C)CC2)cc1`, with 1.04%.
